Rows were chosen to be rich in hits. Some 1.1% of all compounds tested hit in one or more screens of this group.
AGP1-GFP MLPCN – alters AGP1-GFP fluorescence in TOR pathway yeast screen; S. cerevisiae AGP1-GFP multiplex flow cytometry, 3 h; GFP as percent of DMSO wells; GFP response vs DMSO, % at 10 µM; hit rate 0.02% among 320,000; AID 2066;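 active means GFP response relative to DMSO above a set limit, near screen average plus 3 SD, cut at about 150% in these data; inconclusive means fewer than 70 cells counted for the yeast strain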;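 further: median GFP channel fluorescence of the gated AGP1 strain per well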
LAP4 TOR yeast – modulators of TOR pathway LAP4-GFP in S. cerevisiae. AID 2023. GFP response vs DMSO, % at 10 µM. S. cerevisiae LAP4-GFP multiplex, flow cytometry GFP, 3 h; median GFP as percent of DMSO wells. hit rate 0.34% among 320,000;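 active means GFP response vs DMSO above a set limit, about the screen mean plus 3 SD, cut at about 150% in these data; inconclusive means under 70 cell events counted for the yeast strain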
MEP2 TOR yeast – alters MEP2-GFP fluorescence in TOR pathway yeast screen; GFP response vs DMSO, % at 10 µM; S. cerevisiae MEP2-GFP strain, flow cytometry GFP, 3 h; 100% = DMSO control level; hit rate 0.51% among 330,000;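 active means GFP response versus DMSO above a set limit, roughly screen mean plus 3 SD, cut at about 180% in these data; inconclusive means fewer than 70 cells counted for a yeast strain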;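 further: median GFP fluorescence of the barcode-gated MEP2-GFP cells per well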
RPL19A TOR yeast – alters RPL19A-GFP fluorescence in TOR pathway yeast screen. S. cerevisiae RPL19A-GFP strain, flow cytometry, 3 h; active compounds read low. percent response vs DMSO, % at 10 µM. hit rate 0.3% among 330,000;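 active means percent response vs DMSO below 50%; inconclusive means fewer than 70 events counted for the yeast strain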;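 further: median channel GFP fluorescence of the barcoded RPL19A-GFP strain; ratio of sample median GFP to plate DMSO average so 100% = DMSO; lower means less RPL19A-GFP as with rapamycin TOR inhibition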
CIT2 TOR yeast – yeast TOR pathway CIT2-GFP modulation. AID 2029. hit rate 0.065% among 320,000. S. cerevisiae CIT2-GFP strain, flow cytometry, 3 h; 100 means same as DMSO wells. GFP response vs DMSO, % at 10 µM;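 active means GFP response relative to DMSO above a set limit, near the screen mean plus 3 SD, cut at about 150% in these data; inconclusive means Fewer than 70 cells measured for a yeast strain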;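 further: ratio of well median GFP fluorescence to mean of DMSO wells on the plate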
VLA-4 inh – inhibition in a human VLA-4 binding assay. P13612. VLA-4 expressing cells, ligand binding flow cytometry. inhibition, % (about 7 µM as worked out from the volumes in the protocol). hit rate 0.2% among 330,000; in the data active means inhibition above about 50%
Active calls of the source: *; ? = inconclusive; / = no result given; [ ] = another dose, or the depositor's remark.

SMILES | AGP1-GFP MLPCN | LAP4 TOR yeast | MEP2 TOR yeast | RPL19A TOR yeast | CIT2 TOR yeast | VLA-4 inh
O=Cc1cnc(N2CCN(Cc3ccccc3)CC2)s1 | 103.6 | 105.0 | 106.0 | 108.0 | 103.6 | -0.8
COc1ccc(OCC(O)CNC(=O)/C=C/c2cccc([N+](=O)[O-])c2)cc1 (stereo not drawn) | 23.2 | 96.8 | 176.8* | 86.9 | 104.0 | -1.3
CCOC(=O)c1c(O)c2cccc3c2n(c1=O)CC3 | ? | 76.7 | 346.7*[may fluoresce violet] | 31.6*[may fluoresce violet] | ? | 3.5
CN(CC(=O)Nc1ccccc1Br)C(=O)CN1CCN(Cc2cccc(Cl)c2)CC1 | 102.4 | 97.3 | 100.7 | 99.7 | 103.3 | 16.2
Cc1nn(Cc2ccccc2)c(C)c1C(=O)N1CCN(S(=O)(=O)/C=C/c2ccccc2)CC1 | 99.5 | 98.8 | 98.5 | 103.5 | 99.5 | -2.1
CC1CCCCN1C(=O)C(=O)c1cn(CC(=O)N2CCCC2)c2ccccc12 (stereo not drawn) | 105.6 | 103.5 | 102.2 | 92.1 | 106.3 | 2.6
C=CCNc1nc(C(=O)OCC(=O)c2ccc(Cl)cc2)cs1 | 102.7 | 109.5 | 111.6 | 103.5 | 98.1 | 3.8
Cc1oc2cc3c(C(=O)N4CCCCC4)c(C)oc3cc2c1C(=O)N1CCCCC1 | ? | 87.9 | 258.8*[may fluoresce violet] | 46.4*[may fluoresce violet] | ? | 6.3
O=C(N/N=C/c1cc2c(cc1Br)OCO2)c1c[nH]c2ccccc12 | 98.9 | 104.4 | 104.8 | 99.5 | 87.3 | 50.3*
COc1ccc2c(c1OC)C(=O)N1C2SC[C@H]1C(=O)NC1CCCC1 (stereo partly drawn) | ? | 46.2 | 149.2 | 6.8*[may fluoresce violet] | ? | -9.7
CC(=O)c1cc2c(cc1NC(=O)CSc1nc3ccccc3o1)OCO2 | / | 93.2 | 292.4*[may fluoresce violet] | 41.0*[may fluoresce violet] | ? | -2.1
COc1ccc(S(=O)(=O)Nc2ccccn2)cc1C(=O)Nc1ccccc1 | 92.5 | 70.8 | 106.7 | 113.2 | 94.4 | -10.1
O=C(O)c1ccccc1OCCOCCOc1ccccc1C(=O)O | 24.4 | 79.6 | 146.6 | 43.9*[may fluoresce violet] | ? | 0.0
COc1ccc(-n2nc3c(N4CCC(C(=O)NCc5cccc(C)c5)CC4)nnc(C)c3c2C)cc1 | ? | 59.2 | 234.6*[may fluoresce violet] | 51.5 | ? | 16.8
CCC1CN(C(=O)N2CCC(C(=O)NCc3cccc(OC)c3OC)CC2)c2cc(C)ccc2O1 (stereo not drawn) | 101.7 | 94.8 | 108.0 | 97.6 | 101.5 | -2.6
COCc1cc(=O)[nH]c(SCCS(=O)(=O)c2ccc(Cl)cc2Cl)n1 | 93.1 | 182.6* | 92.7 | 81.0 | 71.0 | 7.4
COc1ccc(Cl)cc1NC(=O)CN(C)S(=O)(=O)c1cccs1 | ? | 53.8 | 201.2*[may fluoresce violet] | 31.8*[may fluoresce violet] | ? | 1.6
O=C(NCc1ccc(-c2nc3ccccc3s2)cc1)c1ccco1 | 87.8 | 95.3 | 130.3 | 104.0 | 97.5 | 0.9
Cc1ccc(S(=O)(=O)N(C)C)cc1NC(=O)C(C)OC(=O)c1cc[n+]([O-])cc1 (stereo not drawn) | 100.0 | 98.8 | 105.8 | 97.9 | 101.5 | -8.8
Cc1ccc(CNC(=O)c2cn(C3CCCCC3)c(=O)c3c2c2ccccc2n3C)o1 | 100.5 | 98.3 | 101.5 | 99.2 | 103.0 | -8.4
COc1cc(OC)c(NC(=O)CN(C)S(=O)(=O)c2ccc(-c3ccc(=O)[nH]n3)s2)cc1Cl | 89.3 | 89.5 | 84.9 | 89.8 | 92.0 | 0.4
CS(=O)(=O)N1c2ccccc2[C@]2(Br)C[C@H]3C(=O)N[C@@H](Cc4ccccc4)C(=O)N3[C@H]12 | 88.6 | 109.3 | 92.5 | 104.0 | 99.4 | -11.6
COCCNC(=O)[C@@H]1CSC2c3ccc(OC)c(OC)c3C(=O)N21 (stereo partly drawn) | 95.3 | 91.0 | 95.8 | 96.7 | 97.7 | -0.9
COc1ccc(CC(=O)NC(C)c2nnc(SCC(=O)Nc3ccccc3)n2C)cc1 (stereo not drawn) | 97.8 | 101.0 | 89.8 | 91.1 | 97.0 | 24.1
CC(=O)Nc1ccc(NC(=O)CSc2ncc(C(=O)Nc3ccccc3)c(=O)n2C)cc1 | 105.9 | 168.1* | 99.1 | 88.8 | 110.2 | 7.0
CC(=O)NN1C(=O)/C(=C\c2ccc(Br)o2)SC1=S | 95.6 | 107.5 | 136.2 | 101.7 | 122.2 | -16.3
O=C(CSc1nnc(NC(=O)c2ccccc2)s1)NCc1ccco1 | 99.5 | 98.9 | 99.0 | 95.5 | 96.7 | 10.8
CN=C1c2c(-c3ccccc3)c3cc(OC)ccc3n2CCN1C | ? | 77.6 | 235.7*[may fluoresce violet] | 56.8 | ? | 1.5
